# Experimental data taken from PubChem BioAssay (NCATS).
# Records with an inconclusive call do not appear. Where a call stands in place of a potency, no number is given. Active and inactive are the calls of the source. Unless noted, calls follow the shape of the dose curve; as a rule, active = well fitted curve in the direction sought with a large enough effect; inconclusive = small, poorly fitted or top-dose-only effect, or another doubt; inactive = no such curve, though single readings can be large; an effect the other way counts as inactive or inconclusive.
# What was measured:
# [1] = S16 Schwann cell PMP22 intronic element firefly luciferase assay (AID 624032); also: nearly all actives have a fitted effect of over 30% in size
# In short: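 Rat S16 Schwann cells stably carrying a PMP22 intronic element-driven Fluc reporter were seeded overnight, then exposed to compounds for 24 h at 37 °C. Luminescence was normalized to PTC124 (positive control) and DMSO (0% activity).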
# CP260 = assay: qHTS profiling for inhibitors of Plasmodium falciparum proliferation (AID 504749); also: nearly all actives have a fitted effect of over 60% in size; settings: P. falciparum in erythrocytes, SYBR Green DNA, 72 h; series mostly up to 12.8 µM
# In short: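 P. falciparum-infected erythrocytes (0.3% parasitemia, 2.5% hematocrit final) were exposed to compounds for 72 h at 37 C in 5% CO2, then lysed with SYBR Green buffer overnight at room temperature; parasite DNA fluorescence was normalized to artemisinin and DMSO controls.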
# [2] = target: Cytochrome P450 2C19 (Homo sapiens) (UniProt P33261); assay: qHTS Assay for Inhibitors and Substrates of Cytochrome P450 2C19 (AID 899); also: nearly all actives have a fitted effect of over 60% in size
# Sequence of Cytochrome P450 2C19 (Homo sapiens) (P33261 whole entry, looked up): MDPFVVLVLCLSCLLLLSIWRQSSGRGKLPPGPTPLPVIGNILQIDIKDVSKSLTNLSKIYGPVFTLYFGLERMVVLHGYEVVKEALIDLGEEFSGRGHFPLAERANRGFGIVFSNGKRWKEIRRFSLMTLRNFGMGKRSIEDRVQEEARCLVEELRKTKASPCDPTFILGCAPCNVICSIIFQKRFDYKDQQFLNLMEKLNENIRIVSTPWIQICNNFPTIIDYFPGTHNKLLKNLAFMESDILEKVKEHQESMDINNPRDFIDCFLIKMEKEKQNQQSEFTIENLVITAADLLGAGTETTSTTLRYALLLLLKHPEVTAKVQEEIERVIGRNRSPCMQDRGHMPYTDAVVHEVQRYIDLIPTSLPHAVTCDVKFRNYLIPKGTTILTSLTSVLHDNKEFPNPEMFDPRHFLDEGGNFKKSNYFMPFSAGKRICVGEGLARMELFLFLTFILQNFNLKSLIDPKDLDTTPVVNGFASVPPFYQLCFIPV
# In short: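 NADPH-dependent conversion of Luciferin-H EGE (10uM, at KM) by 5nM enzyme in 50mM KPO4, 60 min at 37C following 10 min compound preincubation. Stopped with luciferin detection buffer; luminescence read after 20 min.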
# [3] = target: Guanine nucleotide-binding protein G(i) subunit alpha-1 (Homo sapiens) (UniProt P63096); assay: qHTS Assay for Inhibitors of RGS12 GoLoco Motif Activity (Green Fluorophore) (AID 879);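 also: negative values mean loss of peptide binding seen as reduced polarization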
# Sequence of Guanine nucleotide-binding protein G(i) subunit alpha-1 (Homo sapiens) (P63096 whole entry, looked up): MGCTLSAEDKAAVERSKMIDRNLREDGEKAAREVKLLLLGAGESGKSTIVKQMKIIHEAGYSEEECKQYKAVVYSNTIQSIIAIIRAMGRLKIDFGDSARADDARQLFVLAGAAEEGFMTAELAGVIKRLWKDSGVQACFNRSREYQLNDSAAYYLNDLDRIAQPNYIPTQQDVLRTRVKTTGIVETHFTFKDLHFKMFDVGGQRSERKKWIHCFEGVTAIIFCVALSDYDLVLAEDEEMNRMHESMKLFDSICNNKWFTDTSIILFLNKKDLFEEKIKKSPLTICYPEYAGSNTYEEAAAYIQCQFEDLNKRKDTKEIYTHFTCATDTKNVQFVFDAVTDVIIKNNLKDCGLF
# In short: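 Fluorescence polarization assay: 50 nM Gαi1 with 10 nM FITC-labeled RGS12 GoLoco peptide in 10 mM Tris pH 7.5, 150 mM NaCl, 0.1 mM GDP, 0.05% NP40, 10 min at room temperature with compound.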
# [4] = target: Cytochrome P450 2C9 (Homo sapiens) (UniProt P11712); assay: qHTS Assay for Inhibitors and Substrates of Cytochrome P450 2C9 (AID 883); also: nearly all actives have a fitted effect of over 60% in size; also: potency is read from the fitted curve at half-maximal effect
# Sequence of Cytochrome P450 2C9 (Homo sapiens) (P11712 whole entry, looked up): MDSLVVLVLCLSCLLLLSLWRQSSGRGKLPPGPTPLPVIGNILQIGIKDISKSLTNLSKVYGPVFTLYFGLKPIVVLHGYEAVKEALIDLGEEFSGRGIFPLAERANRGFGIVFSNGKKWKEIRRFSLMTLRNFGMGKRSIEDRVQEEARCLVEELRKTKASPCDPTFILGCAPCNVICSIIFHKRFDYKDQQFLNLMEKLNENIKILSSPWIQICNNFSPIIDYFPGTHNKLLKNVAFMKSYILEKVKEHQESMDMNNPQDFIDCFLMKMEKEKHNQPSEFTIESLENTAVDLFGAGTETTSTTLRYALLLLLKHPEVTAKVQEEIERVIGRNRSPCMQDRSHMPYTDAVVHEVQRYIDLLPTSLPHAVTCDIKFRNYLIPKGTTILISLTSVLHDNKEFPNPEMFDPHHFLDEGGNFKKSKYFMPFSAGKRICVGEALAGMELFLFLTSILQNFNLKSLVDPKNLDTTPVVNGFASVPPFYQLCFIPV
# In short: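 A luminogenic readout tracked human CYP2C9 (10nM) converting deoxyluciferin (100uM, at KM) in 25mM KPO4 during 60 min at 37C with regenerated NADPH. Values normalized to 57uM sulphaphenazole as complete inhibition.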
# [5] = qHTS Assay for Identification of Small Molecule Agonists for Thrombopoietin (TPO) Signaling Pathway (AID 917)
# In short: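 Luminescence from a Glycoprotein IIb promoter–driven luciferase reporter served as read-out in murine Ba/F3 cells carrying the human TPO receptor. Cells, deprived of IL-3 overnight, received compounds with 26 pM TPO and were incubated 24 hrs at 37 C.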
# [6] = target: Muscarinic acetylcholine receptor M1 (Rattus norvegicus) (UniProt P08482); assay: qHTS Assay for Antagonists of Acetylcholine Muscarinic M1 Receptor: Kinetic Measurement of Intracellular Calcium Response (AID 943);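 also: Fluo-4 calcium signal as peak divided by basal fluorescence over 4 min; nearly all actives have a fitted effect of over 75% in size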
# Sequence of Muscarinic acetylcholine receptor M1 (Rattus norvegicus) (P08482 whole entry, looked up): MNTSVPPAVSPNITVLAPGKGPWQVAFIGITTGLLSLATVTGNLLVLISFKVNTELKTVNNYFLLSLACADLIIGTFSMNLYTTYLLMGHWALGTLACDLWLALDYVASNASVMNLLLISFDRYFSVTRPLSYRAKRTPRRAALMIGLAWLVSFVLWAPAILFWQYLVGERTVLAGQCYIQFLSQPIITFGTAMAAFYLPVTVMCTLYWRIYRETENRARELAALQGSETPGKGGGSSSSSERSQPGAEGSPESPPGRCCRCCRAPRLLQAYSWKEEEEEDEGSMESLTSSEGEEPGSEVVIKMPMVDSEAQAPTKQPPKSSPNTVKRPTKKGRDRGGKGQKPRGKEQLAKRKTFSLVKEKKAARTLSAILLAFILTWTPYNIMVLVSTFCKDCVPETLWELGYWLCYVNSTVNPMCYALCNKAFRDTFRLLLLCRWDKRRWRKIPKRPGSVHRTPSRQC
# In short: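 CHO cells stably expressing rat M1 were loaded with no-wash Fluo-4 dye for 1 h at 37C, pre-incubated 10 min with compound, then challenged with EC80 carbachol (100 nM final); kinetic calcium read 4 min, peak/basal ratio.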
# [7] = target: Muscarinic acetylcholine receptor M1 (Rattus norvegicus) (UniProt P08482); assay: qHTS Assay for Antagonists of Acetylcholine Muscarinic M1 Receptor: Measurement of IP-One Response (AID 944); also: nearly all actives have a fitted effect of over 75% in size
# In short: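 CHO cells expressing rat M1 receptor, recovered overnight, were pre-incubated 10 min with compound, then stimulated 30 min with carbachol at EC80 (200 nM) in LiCl-containing buffer, pH 7.4. IP1 accumulation was read by HTRF (620/665 nm).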
# [8] = target: Pyruvate kinase (Leishmania mexicana) (UniProt Q27686); assay: qHTS Validation Assay for Inhibitors of Leishmania Mexicana Pyruvate Kinase (AID 945)
# Sequence of Pyruvate kinase (Leishmania mexicana) (Q27686 2-499 E452W): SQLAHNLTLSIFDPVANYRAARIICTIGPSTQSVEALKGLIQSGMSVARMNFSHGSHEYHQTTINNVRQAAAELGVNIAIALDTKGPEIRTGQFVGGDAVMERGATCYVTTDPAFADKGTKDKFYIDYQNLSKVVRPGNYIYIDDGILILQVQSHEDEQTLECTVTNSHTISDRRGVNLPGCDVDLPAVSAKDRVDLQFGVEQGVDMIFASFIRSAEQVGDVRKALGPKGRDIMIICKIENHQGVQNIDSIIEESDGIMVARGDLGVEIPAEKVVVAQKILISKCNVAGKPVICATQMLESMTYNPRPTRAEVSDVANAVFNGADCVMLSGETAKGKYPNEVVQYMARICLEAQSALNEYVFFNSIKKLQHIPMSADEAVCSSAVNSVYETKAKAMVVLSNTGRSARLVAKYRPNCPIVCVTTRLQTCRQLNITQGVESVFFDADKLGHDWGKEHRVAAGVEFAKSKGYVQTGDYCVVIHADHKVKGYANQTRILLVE
# In short: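 Mutant LmPYK (E451W), 0.2 nM, plus 0.5 mM PEP and 0.1 mM ADP in 50 mM imidazole pH 7.2 containing 0.01% Tween 20 and 0.05% BSA. Incubated 1 h at room temperature; luminescence via PKLight, normalized to DMSO.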
# [9] = target: Pyruvate kinase PKM (Homo sapiens) (UniProt P14618); assay: qHTS Assay for Activators of Human Muscle Pyruvate Kinase (AID 954; active = well fitted curve in the direction sought with a large enough effect, not every such curve was filed as active)
# Sequence of Pyruvate kinase PKM (Homo sapiens) (P14618 whole entry, looked up): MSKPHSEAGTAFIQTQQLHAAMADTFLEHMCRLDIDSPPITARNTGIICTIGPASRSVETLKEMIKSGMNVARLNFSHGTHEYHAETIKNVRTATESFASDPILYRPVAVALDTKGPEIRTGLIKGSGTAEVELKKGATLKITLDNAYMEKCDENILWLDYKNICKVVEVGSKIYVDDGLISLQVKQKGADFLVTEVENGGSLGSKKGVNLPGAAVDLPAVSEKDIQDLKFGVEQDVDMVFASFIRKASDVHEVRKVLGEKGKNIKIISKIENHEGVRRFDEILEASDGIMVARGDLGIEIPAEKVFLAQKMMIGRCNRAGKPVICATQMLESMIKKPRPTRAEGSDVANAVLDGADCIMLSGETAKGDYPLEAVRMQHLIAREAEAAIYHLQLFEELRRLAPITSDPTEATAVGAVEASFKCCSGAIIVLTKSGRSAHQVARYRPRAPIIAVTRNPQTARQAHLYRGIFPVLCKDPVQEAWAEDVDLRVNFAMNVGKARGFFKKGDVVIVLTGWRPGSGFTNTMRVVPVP
# In short: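 Enzyme was run at intermediate activity so both inhibitors and activators could be detected. ATP formed from ADP and PEP by 0.1 nM human PKM2 during a 1 h room-temperature incubation was quantified by coupled luciferase luminescence.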
# [10] = target: Alpha-galactosidase A (Homo sapiens) (UniProt P06280); assay: Counterscreen for Glucocerebrosidase Inhibitors: qHTS Assay for Human alpha-Galactosidase at pH 4.5 (AID 992)
# Sequence of Alpha-galactosidase A (Homo sapiens) (P06280 whole entry, looked up): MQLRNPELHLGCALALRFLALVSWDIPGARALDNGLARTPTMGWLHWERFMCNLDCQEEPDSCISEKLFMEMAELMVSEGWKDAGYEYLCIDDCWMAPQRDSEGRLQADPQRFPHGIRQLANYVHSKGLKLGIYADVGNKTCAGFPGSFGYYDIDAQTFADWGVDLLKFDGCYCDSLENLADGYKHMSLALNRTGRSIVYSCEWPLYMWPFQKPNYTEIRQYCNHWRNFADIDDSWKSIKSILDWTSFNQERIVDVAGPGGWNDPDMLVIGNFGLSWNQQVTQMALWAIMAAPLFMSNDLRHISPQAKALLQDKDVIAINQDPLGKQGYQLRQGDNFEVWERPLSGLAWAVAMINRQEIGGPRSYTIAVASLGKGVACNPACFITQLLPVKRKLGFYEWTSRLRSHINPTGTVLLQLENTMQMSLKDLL
# In short: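 Read-out is 4-methylumbelliferone fluorescence (365 nm excitation, 440 nm emission) after a pH 10 NaOH/glycine stop. Reactions held 2 nM enzyme and 80 uM substrate at pH 4.5 for 20 min at room temperature.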
# [11] = Confirmation and Secondary Assay for Modulators of Hemoglobin Beta Chain Splicing at IVS2 654 locus (AID 910);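 also: per-well total GFP intensity by laser scanning cytometry after 2-day treatment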
# In short: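 HeLa cells stably carrying EGFP interrupted by mutant beta-globin IVS2-654 intron (CMV-driven) were treated with compound for 2 days at 37C; corrected splicing was scored as total peak GFP intensity per well (488 nm excitation, 500-520 nm emission).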
# [12] = target: Cytochrome P450 2D6 (Homo sapiens) (UniProt P10635); assay: qHTS Assay for Inhibitors and Substrates of Cytochrome P450 2D6 (AID 891); also: nearly all actives have a fitted effect of over 60% in size; also: potency is read from the fitted curve at half-maximal effect
# Sequence of Cytochrome P450 2D6 (Homo sapiens) (P10635 whole entry, looked up): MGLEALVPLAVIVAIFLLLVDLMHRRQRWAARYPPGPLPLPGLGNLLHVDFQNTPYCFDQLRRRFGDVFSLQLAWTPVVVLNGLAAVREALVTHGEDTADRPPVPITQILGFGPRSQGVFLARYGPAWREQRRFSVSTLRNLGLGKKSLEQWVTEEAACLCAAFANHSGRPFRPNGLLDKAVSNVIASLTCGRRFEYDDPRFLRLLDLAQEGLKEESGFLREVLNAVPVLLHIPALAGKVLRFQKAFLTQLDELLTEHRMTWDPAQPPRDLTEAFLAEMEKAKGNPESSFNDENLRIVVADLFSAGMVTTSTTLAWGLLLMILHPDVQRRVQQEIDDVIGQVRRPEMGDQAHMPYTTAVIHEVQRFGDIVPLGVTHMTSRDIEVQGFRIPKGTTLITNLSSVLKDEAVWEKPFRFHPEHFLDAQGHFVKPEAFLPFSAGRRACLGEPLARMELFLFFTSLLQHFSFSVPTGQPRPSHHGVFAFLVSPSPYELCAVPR
# In short: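 Human CYP2D6 (5 nM) with 30 uM Luciferin-ME EGE (at Km) in 100 mM KPO4, compound preincubated 10 min, then NADPH regeneration system for 60 min at room temperature. Luciferin read by luminescence; normalized to 1.43 uM quinidine.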
# [13] = target: DNA dC->dU-editing enzyme APOBEC-3G (Homo sapiens) (UniProt Q9HC16); assay: qHTS for inhibitors of Vif-A3G interactions: Validation (AID 588379)
# Sequence of DNA dC->dU-editing enzyme APOBEC-3G (Homo sapiens) (Q9HC16 whole entry, looked up): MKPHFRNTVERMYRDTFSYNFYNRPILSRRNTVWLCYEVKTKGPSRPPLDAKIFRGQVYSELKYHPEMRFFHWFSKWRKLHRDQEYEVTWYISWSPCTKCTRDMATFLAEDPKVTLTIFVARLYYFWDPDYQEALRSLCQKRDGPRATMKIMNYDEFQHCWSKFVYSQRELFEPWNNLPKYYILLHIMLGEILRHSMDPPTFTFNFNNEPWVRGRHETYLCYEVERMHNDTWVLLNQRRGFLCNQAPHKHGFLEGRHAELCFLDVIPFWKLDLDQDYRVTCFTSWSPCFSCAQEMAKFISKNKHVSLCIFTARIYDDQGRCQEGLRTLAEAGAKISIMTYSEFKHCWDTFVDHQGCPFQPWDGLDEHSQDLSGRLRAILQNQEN
# In short: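 HeLa cells stably expressing Vif and A3G-eYFP, 700 cells/well, incubated overnight at 37 deg C, then exposed to compound overnight at 37 deg C. Inhibition of Vif-mediated degradation read as increased yellow fluorescence (Ex 488/Em 500-530) by laser-scanning cytometry.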
structure (smiles),measurement,setting,value
NS(=O)(=O)c1cc([C@@]2(O)NC(=O)c3ccccc32)ccc1Cl,Potency,[1],inactive
same,Potency,CP260,inactive
C[N+]1(C)CCC[C@@H](OC(=O)C(O)(c2ccccc2)c2ccccc2)C1,Potency,[2],inactive
same,Potency,[1],inactive
same,Potency,CP260,inactive
O=C(O)[C@H]1CCCN(CCC=C(c2ccccc2)c2ccccc2)C1,Potency,[3],inactive
same,Potency,[4],7.94 µM (active)
same,outcome,[5],inactive
same,Potency,[6],inactive
same,Potency,[7],inactive
same,outcome,[8],inactive
same,outcome,[9],inactive
same,outcome,[10],inactive
COc1ccccc1OC[C@H](O)COC(N)=O,Potency,[1],inactive
same,Potency,CP260,inactive
CN(C)CCOC(c1ccccc1)c1ccccc1 (tested in a mixture with another compound),Potency,[11],inactive
COc1c2ccoc2nc2c(OC)c(OC[C@H](O)C(C)(C)O)ccc12,Potency,[12],inactive
same,Potency,[2],inactive
CCCN[C@@H](C)C(=O)Nc1c(C)csc1C(=O)OC,Potency,CP260,inactive
CC1(C)Oc2ccc(C#N)cc2[C@H](N2CCCC2=O)[C@H]1O,Potency,[2],inactive
same,outcome,[13],inactive
same,Potency,[1],inactive
C[C@@](N)(Cc1ccc(O)cc1)C(=O)O,Potency,[3],inactive
same,Potency,[11],inactive
same,outcome,[5],inactive
same,outcome,[8],inactive
same,outcome,[9],inactive
CCCN1C[C@H](CSC)C[C@H]2c3cccc4[nH]cc(c34)C[C@@H]21,Potency,[4],inactive
same,Potency,[12],0.0316 µM (active)
same,Potency,[2],inactive
C=C1C2CC[C@@]3(C)C(c4ccoc4)OC(=O)C[C@@]13OC1CC(O)C(C)(C)C(CC(=O)OC)[C@@]12C (stereo partly drawn),Potency,[11],inactive
COc1ccc(C[C@@H]2c3cc(OC)c(OC)cc3CC[N@+]2(C)CCC(=O)OCCCCCOC(=O)CC[N@@+]2(C)CCc3cc(OC)c(OC)cc3[C@H]2Cc2ccc(OC)c(OC)c2)cc1OC,Potency,CP260,inactive
C[C@@H]1COc2c(N3CCN(C)CC3)c(F)cc3c(=O)c(C(=O)O)cn1c23,Potency,[3],inactive
same,outcome,[5],inactive
same,Potency,[7],inactive
same,outcome,[8],inactive
same,outcome,[9],inactive
same,Potency,[1],inactive
CC1(C)S[C@@H]2[C@H](NC(=O)[C@H](C(=O)O)c3ccsc3)C(=O)N2[C@H]1C(=O)O,Potency,[1],inactive
Cn1c(=O)c2c(ncn2C[C@@H](O)CO)n(C)c1=O,Potency,[1],inactive
same,Potency,CP260,inactive
CC(=O)Oc1cc(OC(C)=O)c2c(c1)OC(c1ccc(OC(C)=O)c(OC(C)=O)c1)C(OC(C)=O)C2 (stereo not drawn),Potency,[11],inactive
COC(=O)C1OC(=O)C2OC23[C@]2(C)C(O)CC4C(C)(C)C(OC(C)=O)CC(OC(C)=O)[C@@]4(C)C2CC[C@@]13C (stereo partly drawn),Potency,[11],inactive
